# esBAF inh = inhibitors of esBAF chromatin remodeling in mouse ES cells | AID 602393 | Bmi1-luciferase knock-in reporter, 24 h; 100% = twice the neutral-well signal | reporter increase, % at 12.5 µM | hit rate 2% among 350,000; in the data active means activation above about 40%; inconclusive means no clear call, values can overlap the other calls;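 further: a rise in the Bmi1 reporter signal indicates esBAF inhibition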
# EBV LMP1 NFkB = inhibitors of Epstein-Barr LMP1-induced NF-kappaB reporter | inhibition, % at 12.5 µM | AID 504558 | LMP1-induced NF-kappaB luciferase reporter cells, luminescence | hit rate 0.69% among 350,000; in the data active means inhibition above about 41%; inconclusive means no clear call, values can overlap the other calls
# C2C12 statin = suppressors of simvastatin-induced myotoxicity in C2C12 myotubes; ATP luminescence, 48 h; scaled: DMSO 0, geranylgeraniol control 100; rescue of ATP level, % at 7.49 µM; hit rate 0.78% among 330,000;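 active means mean ATP rescue above about 67%, or every replicate alone reaching that limit, limit read from the data, passing the limit was not always enough; inconclusive means no clear call, values can overlap the other calls; inactive means mean under the limit and some replicate under it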;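 further: myotubes were challenged with 10 µM simvastatin during compound exposure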
# TRPM1 prom inh = MITF TRPM1 promoter inhibition in SK-MEL-5 cells; hit rate 0.83% among 330,000; SK-MEL-5 TRPM1 promoter luciferase, 24 h; inhibition, % at 12.5 µM;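 active means mean inhibition across replicates of 60% or more, whatever share of single replicates reaches that level; inconclusive means some that reach 60%, reason not given; inactive means mean inhibition across replicates below 60%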
# Wnt act = activates Wnt/beta-catenin signaling in a reporter cell assay. hit rate 1.2% among 300,000. activator, plate reader. activation, % at 9.35 µM. AID 743398; in the data active means activation above about 30%, passing the limit was not always enough; inconclusive means no clear call, values can overlap the other calls
# MITF act = activators of MITF-driven TRPM1 promoter activity in SK-MEL-5 cells. SK-MEL-5 TRPM1-promoter luciferase, 24 h; % of positive control, neutral wells = 0. hit rate 0.75% among 300,000. activation, % at 12.5 µM;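 active means mean activation of at least 80% with every replicate also reaching 80%; inconclusive means mean reaches 80% but some replicate falls short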
# Hits are given with their value; – = inactive; ? = inconclusive; · = no result shown. This is a sample that favours compounds with a hit; in the whole collection about 4% have one here.
SMILES,esBAF inh,EBV LMP1 NFkB,C2C12 statin,TRPM1 prom inh,Wnt act,MITF act
O=C(O)c1ccc(/C=N/N2CCN(Cc3ccc(Cl)cc3)CC2)cc1,·,–,·,–,–,–
Cc1ccc(-c2nc3ccccc3s2)cc1NC(=S)NC(=O)/C=C/c1ccco1,65,–,–,–,·,–
CC(C)(C)c1ccc(C(=O)O/N=C(\N)c2ccccn2)cc1,–,73.8,–,77.7,–,–
CC(SC(C)C(=O)NN=Cc1ccc(F)cc1)C(=O)NN=Cc1ccc(F)cc1 (stereo unspecified),·,–,122.3,–,–,–
CC(C)S(=O)(=O)c1cnc(N2CCOCC2)nc1N,·,–,·,–,40,·
Cc1cc2oc(=O)cc(CN3CCN(c4ccccc4)CC3)c2cc1Cl,–,·,–,·,–,·
CN(C)C1CCN(Cc2cc(COCc3ccccc3)c3cccnc3c2O)C1 (stereo unspecified),–,–,–,73.2,·,–
CC1=NN(c2ccccc2)C(=O)C1N=Nc1ccccc1 (stereo unspecified),·,–,·,–,57,–
CCOC(=O)c1ccc(N/C=C/C(=O)c2ccc(OC)cc2)cc1,?,–,–,–,·,–
CCOc1ccc(C(=O)NCC(=O)OCC(=O)NC2CCCC2)cc1,–,–,–,–,–,–
O=C(N/N=C/c1ccc(F)cc1)c1ccccc1,·,–,·,–,33.9,–
CCOc1ccc(C(=O)NCC(=O)OCC(=O)Nc2ccccc2OC)cc1,–,–,–,–,–,–
Cc1cc(C(=O)N2CCc3ccccc3C2)c(C)o1,52.4,–,–,–,–,–
O=C(Nc1ccc(F)c(Cl)c1)C1CCCN(c2cnccn2)C1 (stereo unspecified),–,–,110.2,–,–,–
CN1C(=O)c2cc(NS(=O)(=O)c3ccc(Cl)cc3)ccc2OC[C@@H]2O[C@H](CC(=O)N3CCc4ccccc4C3)CC[C@H]21,–,·,109,·,·,·
CCn1c(O)c(N=Nc2ccc3ccccc3n2)c2ccccc21,·,–,·,–,–,116
CCOC(=O)c1cnc2c(c(C)nn2C)c1Oc1ccc(OC)cc1,–,·,–,·,49,·
CO[C@@H]1CN(C)C(=O)c2cc(NC(=O)C3CC3)ccc2OC[C@H](C)N(Cc2ccccc2)C[C@H]1C,–,·,–,·,·,·
C/C(=C\c1ccccc1)C(=O)NC1CCSC1=O (stereo unspecified),–,–,–,–,–,–
O=C(c1cc(Cl)nc2ccccc12)N(Cc1nnc(-c2ccc(Cl)cc2)o1)C1CC1,–,–,–,–,–,–
Cc1ccc(S(=O)(=O)CC(=O)N2CCCC2)cc1,–,–,–,–,–,–
COc1cc(Cl)c(NC2=CC(=O)C(=O)c3ccccc32)c(OC)c1,–,–,–,96,–,–
COc1ccc(S(=O)(=O)Nc2cccc3c2O[C@@H](CN(C)S(=O)(=O)c2ccc(Cl)cc2)[C@@H](C)CN([C@@H](C)CO)C3=O)cc1,–,·,–,·,·,·
COc1ccc(CNC(=O)c2cc(=O)c3ccccc3o2)cc1,–,–,–,–,–,–
O=C(Nc1ccc(-c2ccccc2)cc1)c1ccccc1,–,–,–,–,–,–
SMILES,esBAF inh,EBV LMP1 NFkB,C2C12 statin,TRPM1 prom inh,Wnt act,MITF act
O=C(N[C@H]1/C=C\[C@@H](O)CCCC1)OCc1ccccc1,70,–,–,–,–,98
Cc1ccc(/C=N/NC(=O)c2ccc(C(=O)N/N=C/c3ccc(C)s3)o2)s1,–,–,–,–,–,–
CCC(C)Sc1ccc(-c2nc3ccc(Cl)cn3c2NCc2ccccc2)cc1 (stereo unspecified),50.1,–,–,–,?,83.9
Cc1cnc(NC(=O)COc2ccc3c(c2)CCC3)s1,–,–,–,–,43,–
NC(=O)c1nsc(C(=O)N(c2cccc(F)c2)C(C(=O)NCc2ccccc2)c2ccc(O)cc2)c1N (stereo unspecified),–,–,–,–,–,–
O=C(Nc1nc2c(Cl)cccc2s1)c1ccc(Br)o1,–,–,–,–,·,–
O=[N+]([O-])c1cc(/C=N/N2CCN(c3ccccc3)CC2)ccc1Cl,·,–,·,–,–,–
O=C(C1CCC(CNS(=O)(=O)c2cccs2)CC1)N1CCCCC1 (stereo unspecified),–,–,–,–,·,–
